Most compounds without a hit are left out; they make up all but 21% or so of the library.
IL-1B inflam inh – inflammasome signaling inhibition, IL-1 beta readout. THP-1 LPS/ATP IL-1B secretion, AlphaLISA, 16 h; hits give low values. activity change, % at 57.5 µM. 360,000 compounds, 4.7% hits. AID 743279; in the data active = activity change below about -50%; inconclusive = mostly about -30% to -49%; also: % is scaled to controls: 0 for no effect and ±100 for the full control effect
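Secreted IL-1B measured by AlphaLISA bead assay after 16 h compound exposure of THP-1 cells; compounds (final up to 57.5 uM) added 1 h before LPS (250 ng/mL) and ATP (1.25 mM) stimulation; lower signal means less secretion.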
D3 antag – antagonists of human D3 dopamine receptor; 360,000 compounds, 2.5% hits; P35462; D3R cells, DiscoveRx beta-arrestin luminescence, antagonist mode; hits give low values; AID 652054; max response, negative = inhibition, %; in the data active = max response below about -50%; inconclusive = no clear call, values can overlap the other calls; also: % is scaled to controls: 0 for no effect and ±100 for the full control effect
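Cells plated overnight at 1500 cells/well, then exposed to library compounds with dopamine controls for 90 minutes at 37 degrees C. DiscoveRx reagent added for 30–60 minutes at room temperature; luminescence read, quantitative HTS format.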
ClpP mod – qHTS Assay for Activators of ClpP; purified B. subtilis ClpP, FRET peptide cleavage, 20 min; Potency, µM (series often up to 57.5 µM), for the others: top-dose activity change, negative = active; 340,000 compounds, 1.9% hits; ATP-dependent Clp protease proteolytic subunit (Bacillus subtilis (strain 168)), P80244; active = well fitted falling curve with a large enough effect; inconclusive = small, poorly fitted or top-dose-only effect; inactive = no such curve, though single readings can be large or run the other way; also: potency is read from the fitted curve at half-maximal effect; the source files actives as falling curves though it sought activators and does not explain the sign; nearly all actives have a fitted effect of over 65% in size
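ClpP 10 microg/mL final, pH 8 Tris/KCl buffer with BSA, glycerol, Tween-20; compound pinned in; FRET-FV substrate; RT 20 min; Ex320/Em430; ΔFRET vs ADEP 5.8 microM, DMSO, no enzyme.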
DT40 TDP1 CPT – growth inhibition of DT40 Tdp1-/-;hTDP1 cells with camptothecin (screen for TDP1 inhibitors); Potency, µM (series often up to 46.2 µM), for the others: at the highest dose activity change, negative = growth inhibition, usual class: inhibitors; chicken DT40 Tdp1-/-;hTDP1 cells + 20 nM CPT, ATP luminescence, 48 h; AID 686979; 420,000 compounds, 12% hits; also: potency is read from the fitted curve at half-maximal effect; % is scaled to controls: 0 for no effect and ±100 for the full control effect; nearly all actives have a fitted effect of over 55% in size
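Chicken DT40 Tdp1-/- cells complemented with human TDP1, 400 cells/well, exposed to compounds plus 20 nM camptothecin for at least 48 h at 37 C; viability read as ATP content by CellTiter-Glo luminescence.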
D3 ag – D3 dopamine receptor (human) agonism; P35462; D3R DiscoveRx beta-arrestin cells, luminescence, 90 min; max activation, %; 410,000 compounds, 0.58% hits; in the data active = max activation above about 30%; also: 0% is about no effect
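Cells at 1500/well, incubated overnight, then treated with pinned compounds (dopamine as control) for 90 min at 37 degrees C. DiscoveRx reagent added for 30 - 60 minutes at room temperature; luminescence read.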
TDP1 cell noCPT – qHTS for Inhibitors of human tyrosyl-DNA phosphodiesterase 1 (TDP1): qHTS in cells in absence of CPT | DT40 Tdp1-/- hTDP1 cells, no CPT, ATP luminescence, 48 h | Potency, µM (titrated, usually from 46.2 µM), inactives show at the highest dose activity change, negative = growth inhibition, usual class: inhibitors | 420,000 compounds, 15% hits | AID 686978, 2013; also: potency is read from the fitted curve at half-maximal effect; % is scaled to controls: 0 for no effect and ±100 for the full control effect; nearly all actives have a fitted effect of over 55% in size
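Chicken DT40 Tdp1-/- cells complemented with human TDP1, screened without camptothecin (DMSO vehicle only), 400 cells/well. Compounds pin-transferred, cells incubated at 37 °C for at least 48 hr. Growth read as ATP-dependent luminescence (CellTiter-Glo, 30 min at RT).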
An asterisk follows results filed as active; i = inactive; ? = inconclusive; · = no result given. Unless noted, calls follow the shape of the dose curve; as a rule, active = well fitted inhibition curve with a large enough effect; inconclusive = small, poorly fitted or top-dose-only effect; inactive = flat fitted curve, though single readings scatter.

SMILES	IL-1B inflam inh	D3 antag	ClpP mod	DT40 TDP1 CPT	D3 ag	TDP1 cell noCPT
CNC(=O)/C(C#N)=C/c1c(N2CCN(c3ccccc3)CC2)nc2c(C)cccn2c1=O	-13.0	0.0	-1.0%	?	-29.9	14.6µM*
CC(O)CN(CC(C)O)c1ccc2c(c1)Cc1cc([N+](=O)[O-])ccc1-2 (stereo unspecified)	?	?	1.1%	18.4µM*	-25.0	14.6µM*
Cc1cccc(C)c1OCC(=O)NCc1nnc(SCC(=O)NC2CCCCC2)n1C	13.2	-72.0*	0.7%	0.7%	-6.9	-3.9%
Cn1c(CNC(=O)c2ccccc2)nnc1SCC(=O)Nc1nccs1	33.0	10.3	·	14.6µM*	3.5	?
Nc1nonc1-c1nc2ccccc2n1CC(=O)NC1CCCC1	4.5	-19.9	-2.5%	-25.3%	-3.3	-2.7%
Nc1nc(-c2ccccc2)nc(-c2ccccc2O)n1	?	14.1	1.5%	?	6.5	?
CC(Sc1nnc2c(n1)[nH]c1ccccc12)C(=O)N(C)C1CCCCC1 (stereo unspecified)	-55.9*	12.7	·	25.9µM*	7.7	20.6µM*
CC(C)(C)OC(=O)NCCCC[C@H](NC(=O)c1nc[nH]c1C(=O)N1CCc2ccccc2C1)C(=O)OC(C)(C)C	?	17.4	0.3%	25.9µM*	-0.4	20.6µM*
O=C(/C=C/c1ccccc1Cl)N(Cc1ccc(Cl)cc1)C1CCS(=O)(=O)C1 (stereo unspecified)	-57.2*	3.6	1.2%	?	7.7	?
CCN(CC(=O)Nc1c(F)cccc1F)C(=O)c1ccc(S(=O)(=O)NCc2ccco2)cc1	9.7	15.4	-9.3%	?	12.1	?
COc1ccc(S(=O)(=O)NCc2ccccn2)cc1NC(=O)c1ccccc1C	23.7	-11.5	-2.4%	4.11µM*	-11.8	4.61µM*
COCCN1C(=O)N(c2cccc(C)c2)C(=O)C1CC(=O)Nc1ccc(OC)cc1 (stereo unspecified)	0.0	-21.7	0.4%	-18.4%	-1.0	13.1%
NS(=O)(=O)c1ccc(NS(=O)(=O)c2ccc(C3CNC(=O)C3)cc2)cc1 (stereo unspecified)	-8.0	3.5	28.2µM*	-17.9%	2.5	-23.0%
CCCCN(C(=O)c1cc(S(=O)(=O)N2CCCCC2)ccc1Cl)c1c(N)n(CCC)c(=O)[nH]c1=O	2.8	7.8	1.2%	-17.7%	-10.4	-3.9%
CCNC(=S)Nc1cc(OC)c(NC(=O)c2ccco2)cc1OC	-13.3	6.5	·	0.8%	6.7	-15.6%
Cc1ccc2[nH]c(CSc3nnc(C)s3)cc(=O)c2c1	·	·	-0.3%	-2.2%	3.5	-19.3%
Cc1cc(C)c(CN2CCN(C(=O)Cn3ccc(N)nc3=O)CC2)c(C)c1	35.9	-10.2	-1.1%	-13.1%	-8.6	-16.4%
COc1cc(S(=O)(=O)Nc2cccc(C)c2)ccc1NC(=O)c1cccnc1	0.0	8.6	-2.5%	?	2.5	14.6µM*
O=C(COC(=O)c1ccc(O)cc1O)Nc1cc(-c2ccccc2)nn1-c1ccccc1	-57.7*	0.0	·	?	0.4	18.4µM*
CCOC(=O)/C(=C/C=C1\Sc2cc(OCC)c(OCC)cc2N1CC)C(C)=O	-1.7	2.3	·	7.31µM*	8.5	4.61µM*
O=C(NCc1nnc(SCC(=O)N2CCCC2)o1)c1ccc(F)cc1	i	-4.6	-3.0%	8.3%	-0.9	18.1%
O=C(c1cccn1-c1nnc(N2CCCCC2)s1)N1CCN(c2ccc(Cl)cc2)CC1	·	·	-3.7%	?	-2.2	25.9µM*
Cc1ccc(NC(=S)NCCN2CCOCC2)cc1F	0.9	-7.9	0.0%	-0.9%	4.3	11.9%
CCN1CCN(c2cc(C)c3cc(NC(=S)NCCCN4CCc5ccccc5C4)ccc3n2)CC1	-22.8	-87.2*	·	?	-20.2	14.6µM*
O=C(NCC(c1ccco1)N1CCCCC1)c1ccc(NS(=O)(=O)c2ccc(F)cc2)cc1 (stereo unspecified)	13.2	-25.8	-1.3%	-20.0%	-38.1	?
SMILES	IL-1B inflam inh	D3 antag	ClpP mod	DT40 TDP1 CPT	D3 ag	TDP1 cell noCPT
Cc1cc2cc(C)c3nnc(SCc4ccccn4)n3c2cc1C	-6.3	12.6	-4.3%	23.1µM*	-1.5	?
COc1ccc2[nH]c3c(c(=O)c2c1)CCCC3	10.2	9.2	4.8%	?	8.5	-27.4%
O=C1NC(=O)N(Cc2ccccc2)CC1Br (stereo unspecified)	-11.5	21.2	-0.2%	2.8%	3.9	-5.1%
COC(=O)c1cc(=O)nc(NN=C2CCCCC2)s1	10.5	0.9	1.9%	1.1%	6.4	0.6%
COc1ccccc1C(=O)NC(CCSC)C(=O)N1CCC(Cc2ccccc2)CC1 (stereo unspecified)	-59.6*	-0.2	·	14.6µM*	-11.2	18.4µM*
c1ccc(OCCNc2nc(NCC3CC3)nc3ccsc23)cc1	?	14.4	-18.6%	4.61µM*	-2.0	4.61µM*
Nc1c(C(=O)c2ccc(Br)cc2)oc2ccccc12	11.5	-1.3	2.7%	6.5%	-3.7	15.7%
CC(C)C[C@H]1CN([C@@H](Cc2ccc(O)cc2)CN2CCCC2CN2C(=S)NC[C@@H]2Cc2ccccc2)C(=S)N1CC1CCCCC1 (stereo partly specified)	-29.1	-50.8*	0.7%	16.4µM*	-12.5	14.6µM*
Fc1ccc(NC(=S)NC2CC3CCCC(C2)N3Cc2cccs2)cc1 (stereo unspecified)	?	-54.5*	·	3.4%	-16.2	-8.0%
Cc1ccc(CNC(=O)C2CCCN(C(=O)Nc3ccc(F)cc3)C2)cc1 (stereo unspecified)	0.0	14.7	·	-23.5%	-1.9	-20.9%
CCOC(=O)[C@H]1[C@H]2COc3ccc(Cl)cc3[C@@H]2N2C(=O)CN(Cc3ccco3)C(=O)[C@@]12C	-9.9	-10.2	-5.6%	25.9µM*	3.2	?

Bioassay records: PubChem, National Center for Advancing Translational Sciences (NCATS)
